Experimental data: the supplement of paper PMC11732987, “Enantioselective OTUD7B fragment discovery through chemoproteomics screening and high-throughput optimisation” (Communications Chemistry, 2025)

Legend:
Assay in all cases: log2 ratio of Biotin-Ahx-Ub-VS probe labelling (fragment/DMSO); higher = less target engagement (more negative = stronger competition), active = hit call of the paper (q ≤ 0.05, log2 ratio ≤ -1)
Settings in all cases: compound concentration: 200 uM; treatment time: 3 h
[1] = molecular target: T1, ALG13 (UniProt Q9NP73)
T1 sequence (whole entry): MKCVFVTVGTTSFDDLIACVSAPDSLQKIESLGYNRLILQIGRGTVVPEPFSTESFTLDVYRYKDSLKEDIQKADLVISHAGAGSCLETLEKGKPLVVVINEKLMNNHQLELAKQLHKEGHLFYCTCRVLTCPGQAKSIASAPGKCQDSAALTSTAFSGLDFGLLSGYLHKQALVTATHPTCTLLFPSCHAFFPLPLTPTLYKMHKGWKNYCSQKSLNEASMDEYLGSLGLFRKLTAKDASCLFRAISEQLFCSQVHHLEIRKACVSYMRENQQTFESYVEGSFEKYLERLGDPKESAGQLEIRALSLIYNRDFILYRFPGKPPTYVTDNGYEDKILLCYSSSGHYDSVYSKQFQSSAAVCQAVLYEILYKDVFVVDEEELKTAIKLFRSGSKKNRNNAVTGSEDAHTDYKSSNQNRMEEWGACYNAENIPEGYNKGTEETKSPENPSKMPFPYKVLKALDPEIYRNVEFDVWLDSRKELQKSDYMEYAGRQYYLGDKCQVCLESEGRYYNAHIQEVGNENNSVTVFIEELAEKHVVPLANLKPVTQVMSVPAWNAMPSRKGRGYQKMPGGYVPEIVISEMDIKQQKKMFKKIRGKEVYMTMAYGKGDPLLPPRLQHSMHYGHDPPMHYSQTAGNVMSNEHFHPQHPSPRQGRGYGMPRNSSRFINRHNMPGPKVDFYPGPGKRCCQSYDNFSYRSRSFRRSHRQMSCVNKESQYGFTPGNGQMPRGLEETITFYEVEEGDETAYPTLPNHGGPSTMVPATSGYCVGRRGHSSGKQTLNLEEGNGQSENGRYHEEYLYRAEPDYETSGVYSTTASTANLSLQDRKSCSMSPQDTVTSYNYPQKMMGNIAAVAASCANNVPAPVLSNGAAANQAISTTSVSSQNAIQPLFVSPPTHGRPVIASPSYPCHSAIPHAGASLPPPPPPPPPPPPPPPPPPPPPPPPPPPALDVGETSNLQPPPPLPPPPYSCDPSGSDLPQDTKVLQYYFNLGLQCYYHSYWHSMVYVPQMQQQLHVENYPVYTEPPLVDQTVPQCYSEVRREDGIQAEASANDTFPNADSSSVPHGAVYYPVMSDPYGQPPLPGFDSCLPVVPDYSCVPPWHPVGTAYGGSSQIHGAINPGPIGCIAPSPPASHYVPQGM
How it was run: (§1)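 Fragment (200 µM) or vehicle was incubated for 3 h with triplicate HEK293T lysate samples of 495 µg, which were then treated with Biotin-Ahx-Ub-VS at 0.5 µM final for 1 h. Labelled DUBs were enriched on NeutrAvidin, digested with LysC and trypsin, and analysed by diaPASEF LC-MS/MS. Values are average log2 fragment/vehicle ratios from an unpaired t-test on global-median-normalised Spectronaut label-free quantities, using proteins with ≥2 unique peptides.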

[2] = molecular target: ATXN3 (UniProt P54252)
Chain of ATXN3 (P54252 whole entry): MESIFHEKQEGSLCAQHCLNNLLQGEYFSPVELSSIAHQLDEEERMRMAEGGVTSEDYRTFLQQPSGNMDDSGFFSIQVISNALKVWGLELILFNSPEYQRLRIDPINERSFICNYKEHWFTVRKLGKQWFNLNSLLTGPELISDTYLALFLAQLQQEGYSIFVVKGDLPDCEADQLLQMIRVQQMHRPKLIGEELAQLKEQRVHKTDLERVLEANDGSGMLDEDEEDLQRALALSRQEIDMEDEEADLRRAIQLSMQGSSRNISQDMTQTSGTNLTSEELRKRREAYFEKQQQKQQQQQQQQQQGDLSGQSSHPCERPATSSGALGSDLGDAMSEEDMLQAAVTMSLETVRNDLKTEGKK
How it was run: as §1

[3] = molecular target: T2, BAP1 (UniProt Q92560)
T2 sequence (whole entry): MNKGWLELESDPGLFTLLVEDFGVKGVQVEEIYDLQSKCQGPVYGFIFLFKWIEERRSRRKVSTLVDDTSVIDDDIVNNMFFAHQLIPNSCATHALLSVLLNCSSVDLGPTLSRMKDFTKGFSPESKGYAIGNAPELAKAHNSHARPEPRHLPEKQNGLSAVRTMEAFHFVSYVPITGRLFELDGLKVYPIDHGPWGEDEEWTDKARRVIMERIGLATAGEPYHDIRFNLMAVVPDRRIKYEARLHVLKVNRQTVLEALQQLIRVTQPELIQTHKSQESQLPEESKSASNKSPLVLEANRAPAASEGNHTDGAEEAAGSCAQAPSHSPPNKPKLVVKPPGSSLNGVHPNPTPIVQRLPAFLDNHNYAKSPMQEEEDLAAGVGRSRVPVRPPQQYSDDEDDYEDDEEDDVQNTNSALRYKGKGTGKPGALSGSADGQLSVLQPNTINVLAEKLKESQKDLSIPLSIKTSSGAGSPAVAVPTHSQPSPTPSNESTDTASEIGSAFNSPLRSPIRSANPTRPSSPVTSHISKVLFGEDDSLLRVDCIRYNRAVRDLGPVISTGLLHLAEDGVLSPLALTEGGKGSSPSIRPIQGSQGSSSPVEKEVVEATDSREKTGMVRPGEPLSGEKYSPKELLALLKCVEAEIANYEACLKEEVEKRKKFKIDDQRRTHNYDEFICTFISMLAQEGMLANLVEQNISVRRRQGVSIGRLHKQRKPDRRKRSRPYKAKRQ
How it was run: as §1

[4] = molecular target: EIF3F (UniProt O00303)
Chain of EIF3F (O00303 whole entry): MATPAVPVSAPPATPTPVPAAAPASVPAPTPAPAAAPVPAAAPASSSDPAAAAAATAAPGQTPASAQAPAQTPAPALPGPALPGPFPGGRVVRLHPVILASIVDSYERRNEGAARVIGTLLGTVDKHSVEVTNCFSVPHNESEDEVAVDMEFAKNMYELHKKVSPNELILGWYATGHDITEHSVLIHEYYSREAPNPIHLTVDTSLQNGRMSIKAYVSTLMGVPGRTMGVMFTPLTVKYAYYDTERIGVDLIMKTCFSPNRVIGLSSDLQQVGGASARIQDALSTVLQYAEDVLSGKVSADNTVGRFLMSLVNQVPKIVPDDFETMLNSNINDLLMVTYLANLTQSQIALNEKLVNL
How it was run: as §1

[5] = molecular target: EIF3H (UniProt O15372)
Chain of EIF3H (O15372 whole entry): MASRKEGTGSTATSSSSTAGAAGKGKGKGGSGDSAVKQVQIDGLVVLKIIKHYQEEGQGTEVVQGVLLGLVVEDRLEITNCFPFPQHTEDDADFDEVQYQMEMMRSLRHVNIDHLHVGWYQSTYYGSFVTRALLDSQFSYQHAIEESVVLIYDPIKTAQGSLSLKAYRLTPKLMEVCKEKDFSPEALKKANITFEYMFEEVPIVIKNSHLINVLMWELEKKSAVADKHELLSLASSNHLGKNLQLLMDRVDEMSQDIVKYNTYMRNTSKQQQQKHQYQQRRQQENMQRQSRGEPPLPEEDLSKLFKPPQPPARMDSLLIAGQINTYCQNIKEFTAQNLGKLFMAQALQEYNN
How it was run: as §1

[6] = molecular target: T3, FAM105A (UniProt Q9NUU6)
T3 sequence (whole entry): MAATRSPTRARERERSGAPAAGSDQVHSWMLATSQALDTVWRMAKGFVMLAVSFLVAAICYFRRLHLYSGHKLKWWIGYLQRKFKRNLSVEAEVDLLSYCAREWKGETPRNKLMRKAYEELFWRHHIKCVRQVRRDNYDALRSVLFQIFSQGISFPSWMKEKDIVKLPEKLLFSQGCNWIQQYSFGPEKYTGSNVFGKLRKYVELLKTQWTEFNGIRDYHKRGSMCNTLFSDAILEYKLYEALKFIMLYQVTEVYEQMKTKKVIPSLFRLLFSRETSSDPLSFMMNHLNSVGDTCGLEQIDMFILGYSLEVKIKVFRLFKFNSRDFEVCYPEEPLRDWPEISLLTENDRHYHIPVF
How it was run: as §1

[7] = molecular target: OTUB1 (UniProt Q96FW1)
Chain of OTUB1 (Q96FW1 whole entry): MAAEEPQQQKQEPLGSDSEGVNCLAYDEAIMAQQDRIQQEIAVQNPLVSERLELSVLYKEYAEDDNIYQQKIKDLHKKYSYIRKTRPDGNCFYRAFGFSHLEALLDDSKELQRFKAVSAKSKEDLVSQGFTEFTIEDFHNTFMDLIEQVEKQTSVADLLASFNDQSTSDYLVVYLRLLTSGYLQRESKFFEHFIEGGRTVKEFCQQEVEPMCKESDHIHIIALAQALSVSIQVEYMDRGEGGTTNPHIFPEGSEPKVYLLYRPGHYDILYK
How it was run: as §1

[8] = molecular target: T4, OTUD4 (UniProt Q01804)
T4 sequence (whole entry): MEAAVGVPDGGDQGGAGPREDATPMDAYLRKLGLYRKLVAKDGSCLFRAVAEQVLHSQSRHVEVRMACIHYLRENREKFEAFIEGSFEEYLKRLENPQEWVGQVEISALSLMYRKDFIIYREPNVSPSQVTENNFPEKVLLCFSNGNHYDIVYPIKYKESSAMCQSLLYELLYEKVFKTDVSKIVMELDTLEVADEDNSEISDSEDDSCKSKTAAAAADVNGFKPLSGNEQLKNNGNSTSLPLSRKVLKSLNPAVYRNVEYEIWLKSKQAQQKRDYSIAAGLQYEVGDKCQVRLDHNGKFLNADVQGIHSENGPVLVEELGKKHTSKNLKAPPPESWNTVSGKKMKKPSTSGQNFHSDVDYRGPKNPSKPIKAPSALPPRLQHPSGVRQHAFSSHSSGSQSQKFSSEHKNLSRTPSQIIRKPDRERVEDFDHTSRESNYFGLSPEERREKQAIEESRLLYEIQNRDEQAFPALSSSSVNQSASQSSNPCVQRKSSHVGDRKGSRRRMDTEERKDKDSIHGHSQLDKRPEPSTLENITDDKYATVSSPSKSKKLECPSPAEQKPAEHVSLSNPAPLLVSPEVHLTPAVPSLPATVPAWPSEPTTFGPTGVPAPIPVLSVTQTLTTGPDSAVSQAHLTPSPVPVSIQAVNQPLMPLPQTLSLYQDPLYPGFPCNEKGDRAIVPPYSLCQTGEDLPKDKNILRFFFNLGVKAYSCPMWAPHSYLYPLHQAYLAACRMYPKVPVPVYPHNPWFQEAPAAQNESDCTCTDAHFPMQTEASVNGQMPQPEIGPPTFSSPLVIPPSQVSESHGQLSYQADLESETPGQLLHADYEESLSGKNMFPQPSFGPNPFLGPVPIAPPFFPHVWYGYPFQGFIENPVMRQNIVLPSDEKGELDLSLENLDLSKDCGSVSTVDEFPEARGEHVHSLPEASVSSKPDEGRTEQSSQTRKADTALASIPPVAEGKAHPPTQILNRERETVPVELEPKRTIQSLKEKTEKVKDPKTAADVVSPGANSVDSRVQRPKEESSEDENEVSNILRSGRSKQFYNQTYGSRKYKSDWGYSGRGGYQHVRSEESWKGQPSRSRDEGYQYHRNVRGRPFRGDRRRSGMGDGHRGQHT
How it was run: as §1

[9] = molecular target: T5, OTUD5 (UniProt Q96G74)
T5 sequence (whole entry): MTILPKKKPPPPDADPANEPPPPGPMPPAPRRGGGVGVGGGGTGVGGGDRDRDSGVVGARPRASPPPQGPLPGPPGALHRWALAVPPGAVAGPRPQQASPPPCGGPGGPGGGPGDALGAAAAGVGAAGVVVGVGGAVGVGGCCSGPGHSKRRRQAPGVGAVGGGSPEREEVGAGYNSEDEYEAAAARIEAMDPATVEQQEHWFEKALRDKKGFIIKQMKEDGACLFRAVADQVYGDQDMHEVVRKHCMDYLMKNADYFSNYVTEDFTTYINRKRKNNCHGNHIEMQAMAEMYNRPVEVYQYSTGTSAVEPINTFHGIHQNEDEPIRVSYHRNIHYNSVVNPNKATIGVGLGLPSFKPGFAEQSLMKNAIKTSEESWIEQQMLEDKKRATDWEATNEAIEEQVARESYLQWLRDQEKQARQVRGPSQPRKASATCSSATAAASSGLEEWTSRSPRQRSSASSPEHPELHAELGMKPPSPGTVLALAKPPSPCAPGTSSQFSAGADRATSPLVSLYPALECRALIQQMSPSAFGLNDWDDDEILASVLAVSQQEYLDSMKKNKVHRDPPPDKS
How it was run: as §1

Measured: log2 ratio of Biotin-Ahx-Ub-VS probe labelling

O=C(CCl)NC1(c2ccc3c(c2)OCCO3)CCCC1
inactive: [1] -0.035 | [2] -0.252 | [4] -0.19 | [5] -0.051 | [6] 0.0394 | [7] -0.359 | [9] -0.293
active: [3] -1.89 | [8] -1.1
